Screening results as filed in PubChem BioAssay.
A selection: hits, their analogues and other compounds. The true share with any hit is near 1.1%.
SSB-PriA inh – inhibitors of Klebsiella pneumoniae PriA binding to SSB C-terminal tail, primary screen, biochemical, AlphaScreen. AlphaScreen SSBct-PriA binding, biotinylated peptide. inhibition, % at 33 µM. actives 0.6% (n = 430,000). AID 1272365, 2023; in the data active = inhibition mostly above about 37%, no sharp cut-off; inactive = mostly below about 20%
Sa RN4220 lethal – growth inhibition of S. aureus RN4220, primary screen, OD600; 16 h; inhibition, % (concentration not given with the values); actives 0.33% (n = 330,000); AID 1259311, 2017; in the data active = inhibition above about 85%
ugtP null kill – growth inhibition of ugtP-null S. aureus, primary screen, RN4220 ugtP deletion, OD600; growth inhibition, % (concentration not given with the values); 16 h; AID 1259309, 2017; actives 0.54% (n = 330,000); in the data active = growth inhibition above about 68%
Mtb hypoxia rep – PubChem AID 1159583; M. tuberculosis hypoxia-regulated fluorescent reporter, fluorescence; fluorescence inhibition, % (test concentration not listed); actives 0.1% (n = 300,000); in the data active = fluorescence inhibition mostly above about 23%, no sharp cut-off; inactive = mostly below about 17%
Numbers stand for hits.

For CCCCCCCC(=O)NNC(=O)Cc1ccccc1 the results were SSB-PriA inh inactive, Sa RN4220 lethal inactive, ugtP null kill inactive and Mtb hypoxia rep inactive.
O=C1Nc2ccccc2/C1=C/c1ccccc1F was read as SSB-PriA inh inactive, Sa RN4220 lethal inactive, ugtP null kill inactive and Mtb hypoxia rep inactive.
For COC(=O)c1ccccc1NC=CC(=O)c1ccc(Br)cc1 the results were SSB-PriA inh inactive.
Screening COc1ccc(-c2csc(NC(=O)c3ccccc3F)n2)cc1 returned SSB-PriA inh inactive, Sa RN4220 lethal inactive, ugtP null kill inactive and Mtb hypoxia rep inactive.
For Cc1onc(-c2ccccc2Cl)c1C(=O)NCCN1CCN(c2ccccc2F)CC1 the results were SSB-PriA inh inactive.
`Cc1c(OCc2ccccc2)c(=O)ccn1Cc1ccc(Cl)cc1` gave SSB-PriA inh inactive, Sa RN4220 lethal inactive, ugtP null kill inactive and Mtb hypoxia rep inactive.
Screening Cc1[nH]c(=O)n(C)c(=O)c1CCc1nnc(SCC(=O)Nc2cccc(Cl)c2)o1 returned SSB-PriA inh inactive.
`Cc1cc(N2CCC(NC(=O)c3ccc4nc[nH]c4c3)CC2)n[nH]1` gave SSB-PriA inh inactive.
O=C(CN1CCCC1)Nc1sc2c(c1C(=O)Nc1ccc(Br)cc1)CCC2 was read as SSB-PriA inh 75.5.
Screening CCCN1CCCc2cc(CCNS(=O)(=O)c3ccc(F)c(C)c3)ccc21 returned SSB-PriA inh 59.
Cc1cc(C)cc(-n2ccnc2SCC(=O)Nc2cccc(Cl)c2)c1 was read as SSB-PriA inh 47.
For COc1cnc(-c2ccccn2)nc1Oc1ccc(Cl)cc1 the results were SSB-PriA inh 52, Sa RN4220 lethal inactive, ugtP null kill inactive and Mtb hypoxia rep inactive.
Screening CCN1CCN(c2ccc(NC(=O)c3ccc([N+](=O)[O-])o3)cc2Cl)CC1 returned SSB-PriA inh inactive, Sa RN4220 lethal 99.9, ugtP null kill 99.4 and Mtb hypoxia rep inactive.
For O=C(Nc1nc(-c2ccco2)cs1)c1ccc(-n2cncn2)nn1 the results were SSB-PriA inh inactive.
Clc1ccc2c(NN=Cc3cccnc3)ccnc2c1 was read as SSB-PriA inh inactive, Sa RN4220 lethal inactive, ugtP null kill inactive and Mtb hypoxia rep inactive.
Screening CCCC(=O)OCCNc1cc(Sc2nc3ccccc3[nH]2)c2nonc2c1[N+](=O)[O-] returned SSB-PriA inh inactive, Sa RN4220 lethal 96 and ugtP null kill 100.
O=C(CSc1cccc2cccnc12)NCc1ccco1 was read as SSB-PriA inh inactive, Sa RN4220 lethal inactive and ugtP null kill inactive.
Screening CCCN1CCCc2cc(CCNC(=O)C(=O)Nc3cc(C)ccc3C)ccc21 returned SSB-PriA inh inactive.
Screening COc1ccc(-c2ccc(N3CCN(C(=O)C4CCCC4)CC3)nn2)cc1OC returned SSB-PriA inh inactive.
`CCN(CC)c1ccc(/C=C2/C(=O)ON=C2C)cc1` gave SSB-PriA inh inactive, Sa RN4220 lethal inactive, ugtP null kill inactive and Mtb hypoxia rep inactive.
`O=C(NN=Cc1ccncc1)c1cc2ccccc2cc1O` gave SSB-PriA inh inactive, Sa RN4220 lethal inactive, ugtP null kill inactive and Mtb hypoxia rep inactive.
Cc1sc(NC(=O)c2ccco2)c(C(c2ccccc2)N2CCC(C)CC2)c1C (configuration not stated) was read as SSB-PriA inh inactive, Sa RN4220 lethal inactive, ugtP null kill active and Mtb hypoxia rep inactive.
For Cc1cc(NC(=O)Cn2cccc(-c3nc(C4CC4)no3)c2=O)no1 the results were SSB-PriA inh 26.0.
COc1c(N2CCN(C(=S)NCc3ccccc3)C(C)C2)c(F)cc2c(=O)c(C(=O)O)cn(C3CC3)c12 (configuration not stated) was read as SSB-PriA inh inactive, Sa RN4220 lethal 100 and ugtP null kill 100.
CCCCN1C(=Cc2ccc3ccccc3[n+]2CC)Sc2ccccc21 was read as SSB-PriA inh inactive.
For CC(=O)c1ccc(C)cc1OC(=O)c1cccc(F)c1 the results were SSB-PriA inh inactive, Sa RN4220 lethal inactive, ugtP null kill inactive and Mtb hypoxia rep inactive.
For Cc1sc(NC(=O)c2ccco2)c(C(c2ccc(F)cc2)N2CCN(C)CC2)c1C (configuration not stated) the results were SSB-PriA inh inactive, Sa RN4220 lethal inactive, ugtP null kill inactive and Mtb hypoxia rep inactive.
Cc1ccc(-c2csc(NC(=O)c3ccc(C)c(S(=O)(=O)N4CCOCC4)c3)n2)cc1 was read as SSB-PriA inh inactive.
Screening CCCN1CCCc2cc(CCNS(=O)(=O)c3ccc(C)cc3C)ccc21 returned SSB-PriA inh 41.
`CCCCCCCCCCCC(=O)c1c(O)cccc1O` gave SSB-PriA inh inactive, Sa RN4220 lethal 100 and ugtP null kill 100.
CCc1ccc(NC(=O)CSc2ncc(S(=O)(=O)c3ccc(C)cc3C)c(=O)[nH]2)cc1 was read as SSB-PriA inh 69.0.
For O=C(c1ccc(Cl)nc1)N1CCOCC1 the results were SSB-PriA inh inactive.
Cc1ccc(C(=O)Nc2ccc(Br)c(C(F)(F)F)c2)cc1 was read as SSB-PriA inh inactive, Sa RN4220 lethal inactive, ugtP null kill 91 and Mtb hypoxia rep inactive.
For CCCC1CCC(c2ccc(C(=O)NN)cc2)CC1 (configuration not stated) the results were SSB-PriA inh inactive, Sa RN4220 lethal inactive, ugtP null kill 98.2 and Mtb hypoxia rep inactive.
`Oc1ccc(N=Nc2ccc3ccccc3c2)cc1` gave SSB-PriA inh inactive, Sa RN4220 lethal 98.8, ugtP null kill 98.8 and Mtb hypoxia rep inactive.
For O=C1CCSC[C@@H](C(=O)NCCc2ccc(Cl)cc2)N1 the results were SSB-PriA inh inactive.
`Cc1cc(C)nc(NS(=O)(=O)c2ccc(NC(=S)NC(=O)C3CCCC3)cc2)n1` gave SSB-PriA inh inactive, Sa RN4220 lethal inactive, ugtP null kill 86.0 and Mtb hypoxia rep inactive.
`Oc1ccc(N=Nc2c(O)ccc3ccccc23)cc1` gave SSB-PriA inh inactive, Sa RN4220 lethal 86.4, ugtP null kill 97.7 and Mtb hypoxia rep inactive.
Screening CCN1CCN(Cc2ccc(NC(=O)c3cc(NC(=O)c4cncc(-c5cccs5)c4)cc(OC)c3)cc2C(F)(F)F)CC1 returned SSB-PriA inh 42.
For CC(/C=C1\SC(=S)N(CCC(=O)Nc2cccc(C(=O)O)c2)C1=O)=C\c1ccccc1 the results were SSB-PriA inh inactive, Sa RN4220 lethal inactive, ugtP null kill 86 and Mtb hypoxia rep inactive.
`CC1C/C(=C/c2cccs2)C(=O)/C(=C/c2cccs2)C1` (configuration not stated) gave SSB-PriA inh inactive, Sa RN4220 lethal inactive, ugtP null kill 90.0 and Mtb hypoxia rep inactive.
For CCCCCCn1cc(C(=O)O)c(=O)c2cc(F)c(N3CCN(C(=O)OCC)CC3)cc21 the results were SSB-PriA inh inactive, Sa RN4220 lethal inactive, ugtP null kill inactive and Mtb hypoxia rep inactive.
CCN1CCOc2ccc(NC(=O)c3ccccc3Cl)cc2C1=O was read as SSB-PriA inh inactive.
O=S(=O)(Cc1ccccc1F)NCC1CCN(Cc2cccs2)CC1 was read as SSB-PriA inh inactive.
`O=c1ccsn1Cc1ccccc1` gave SSB-PriA inh inactive, Sa RN4220 lethal inactive, ugtP null kill 87.8 and Mtb hypoxia rep inactive.
